According to the supplement of paper PMC6089552:
In all, about 3,200 compounds went through this assay and about 300 (9.4%) showed activity. Shown is part of a subset that was picked to be rich in actives.

Test system: A673/TR/shEF
Assay: cell viability (LOESS-normalised, relative to median of negative controls) (log2 ratio); higher = more viable cells (less compound effect), active = hit call of the paper (over 3 MAD below the median)
Conditions: treatment time: 72 h
Outline: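 For three days, A673/TR/shEF Ewing sarcoma cells in 384-well plates (1,500 per well) were treated with library compounds at two or more concentrations or with DMSO controls, after doxycycline had been added or withheld 24 h beforehand to induce EWS-FLI1 shRNA knockdown. Viability was read by CellTiter-Glo luminescence on an Envision reader. The data were LOESS-corrected per plate, divided by the median of negative controls and log2-transformed.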

[1] = 0.25 µM, library screen: screen1, EWS-FLI1 expression: high (no doxycycline)
[2] = 0.25 µM, library screen: screen1, EWS-FLI1 expression: low (doxycycline-induced shRNA knockdown)
[3] = 2.5 µM, library screen: screen1, EWS-FLI1 expression: high (no doxycycline)
[4] = 2.5 µM, library screen: screen1, EWS-FLI1 expression: low (doxycycline-induced shRNA knockdown)
[5] = 0.25 µM, library screen: screen2, EWS-FLI1 expression: high (no doxycycline)
[6] = 0.25 µM, library screen: screen2, EWS-FLI1 expression: low (doxycycline-induced shRNA knockdown)
[7] = 2.5 µM, library screen: screen2, EWS-FLI1 expression: high (no doxycycline)
[8] = 2.5 µM, library screen: screen2, EWS-FLI1 expression: low (doxycycline-induced shRNA knockdown)
[9] = 0.103 µM, library screen: screen3, EWS-FLI1 expression: high (no doxycycline)
[10] = 0.103 µM, library screen: screen3, EWS-FLI1 expression: low (doxycycline-induced shRNA knockdown)
[11] = 0.308 µM, library screen: screen3, EWS-FLI1 expression: high (no doxycycline)
[12] = 0.308 µM, library screen: screen3, EWS-FLI1 expression: low (doxycycline-induced shRNA knockdown)
[13] = 0.926 µM, library screen: screen3, EWS-FLI1 expression: high (no doxycycline)
[14] = 0.926 µM, library screen: screen3, EWS-FLI1 expression: low (doxycycline-induced shRNA knockdown)
[15] = 2.8 µM, library screen: screen3, EWS-FLI1 expression: high (no doxycycline)
[16] = 2.8 µM, library screen: screen3, EWS-FLI1 expression: low (doxycycline-induced shRNA knockdown)
[17] = 8.3 µM, library screen: screen3, EWS-FLI1 expression: high (no doxycycline)
[18] = 8.3 µM, library screen: screen3, EWS-FLI1 expression: low (doxycycline-induced shRNA knockdown)
[19] = 25 µM, library screen: screen3, EWS-FLI1 expression: high (no doxycycline)
[20] = 25 µM, library screen: screen3, EWS-FLI1 expression: low (doxycycline-induced shRNA knockdown)

Measured: cell viability (log2)

COc1cc2ccc(=O)oc2c(OC)c1OC
inactive: [1] 0.24 | [2] 0.119 | [3] 0.156 | [4] 0.115

CC(C)/C(O)=C1/C(=O)O[C@@H](c2ccoc2)[C@]2(C)C(O)[C@@H](O)[C@@]34OC5(C)OC67CC(C)(C(O)[C@]6(O)[C@@H](O)[C@]3(O5)C12)[C@H](CC(=O)O)[C@]74C (stereo partly specified)
inactive: [1] 0.0599 | [2] 0.0645 | [3] 0.0749 | [4] 0.047

COC(=O)C1=C(C)NC2=C(C(=O)CCC2)C1c1coc2ccccc2c1=O (stereo unspecified)
inactive: [1] 0.109 | [2] 0.0579 | [3] 0.125 | [4] 0.0379

CC(=O)O[C@@H]1CC2C(C)(C)[C@@H](O)CC[C@]2(C)C2CC[C@@]3(C)[C@H](c4ccoc4)OC(=O)[C@H]4O[C@]43[C@@]21C (stereo partly specified)
inactive: [1] 0.0735 | [2] 0.138 | [3] 0.203 | [4] 0.158

CCOc1cc(/C=C2\SC(=S)N(CCS(=O)(=O)O)C2=O)ccc1O
inactive: [1] -0.00487 | [2] 0.0852 | [3] 0.0865 | [4] 0.0812

CN1CCN(c2nc3ccccn3c(=O)c2/C=C2\SC(=S)N(CCc3ccccc3)C2=O)CC1
inactive: [1] -0.00293 | [2] 0.00861 | [3] 0.0344 | [4] 0.124

C[C@H](CCC(=O)O)[C@H]1CC[C@H]2[C@@H]3CC[C@@H]4CCCC[C@]4(C)[C@H]3CC[C@]12C
inactive: [1] 0.0641 | [2] -0.0159 | [3] 0.109 | [4] -0.0358

C/C=C(/C)C(=O)O[C@H]1[C@H](OC(C)=O)[C@]2(CO)[C@H](O)C[C@]3(C)C(=CC[C@@H]4[C@@]5(C)CC[C@H](O[C@@H]6O[C@H](C(=O)O)[C@@H](O[C@@H]7O[C@H](CO)[C@@H](O)[C@H](O)[C@H]7O)[C@H](O)[C@H]6O[C@@H]6O[C@H](CO)[C@@H](O)[C@H](O)[C@H]6O)[C@](C)(CO)[C@@H]5CC[C@]43C)[C@@H]2CC1(C)C.C/C=C(\C)C(=O)O[C@H]1[C@H](OC(C)=O)[C@@]2(CO)C(CC1(C)C)C1=CCC3[C@@]4(C)CC[C@H](O[C@@H]5O[C@H](C(=O)O)[C@@H](O[C@@H]6O[C@H](CO)[C@@H](O)[C@H](O)[C@H]6O)[C@H](O)[C@H]5O[C@@H]5O[C@H](CO)[C@@H](O)[C@H](O)[C@H]5O)[C@](C)(CO)C4CC[C@@]3(C)[C@]1(C)C[C@H]2O
inactive: [1] 0.0112 | [2] -0.0408 | [3] 0.0934 | [4] 0.0403

CCC1(O)CC2CN(CCc3c([nH]c4ccccc34)[C@@](C(=O)OC)(c3cc4c(cc3OC)N(C)C3[C@]45CCN4CC=C[C@@](CC)([C@@H](OC(C)=O)[C@]3(O)C(=O)OC)[C@H]45)C2)C1 (stereo partly specified)
active: [5] -3.54 | [6] -0.483 | [7] -3.67 | [8] -0.537

CC[C@]1(O)C[C@H]2CN(CCc3c([nH]c4ccccc34)[C@@](C(=O)OC)(c3cc4c(cc3OC)N(C=O)[C@H]3[C@@](O)(C(=O)OC)[C@H](OC(C)=O)[C@]5(CC)C=CCN6CC[C@]43[C@@H]65)C2)C1
active: [9] -3.56 | [10] -0.748 | [5] -2.87 | [6] -0.436 | [11] -3.82 | [12] -0.668 | [13] -3.92 | [14] -0.728 | [7] -2.88 | [8] -0.517 | [15] -3.8 | [16] -0.704 | [17] -3.93 | [18] -0.847 | [19] -3.66 | [20] -0.84

CCC1=C[C@@H]2CN(C1)Cc1c([nH]c3ccccc13)[C@@](C(=O)OC)(c1cc3c(cc1OC)N(C)[C@H]1[C@@](O)(C(=O)OC)[C@H](OC(C)=O)[C@]4(CC)C=CCN5CC[C@]31[C@@H]54)C2
active: [9] -4.31 | [10] -1.05 | [11] -3.96 | [12] -1.11 | [13] -4.31 | [14] -0.811 | [15] -4.31 | [16] -0.798 | [17] -3.91 | [18] -0.769 | [19] -3.44 | [20] -0.836

C=CCN1C(=O)C(=C2C(=O)N(C)c3ccccc32)SC1=S
inactive: [1] 0.145 | [2] 0.0841 | [3] 0.0806 | [4] 0.0634

CC1(C)C[C@H](O)[C@]23CC[C@@H](O)[C@@](C)(CC[C@@H]12)C3
inactive: [1] 0.155 | [2] 0.054 | [3] 0.181 | [4] 0.0139

C=CCNc1nc2ccccn2c(=O)c1/C=C1\SC(=S)N(CCc2ccccc2)C1=O
inactive: [1] 0.071 | [2] 0.0307 | [3] 0.121 | [4] 0.134

CCOC(=O)c1c[nH]c2c(Cl)c(Cl)ccc2c1=O
inactive: [1] 0.0772 | [2] 0.122 | [3] 0.11 | [4] 0.176

O=C(O)c1ccc(O)c2c1C(=O)c1cc(O)cc(O)c1C2=O
inactive: [1] 0.0473 | [2] -0.0191 | [3] 0.0745 | [4] 0.0247

COc1cc(OC)c(OC)cc1CN1CCN(Cc2cccnc2)CC1
inactive: [1] 0.0812 | [2] 0.0446 | [3] 0.193 | [4] 0.00403

COC(=O)Nc1ccc(-c2nc(N3CCOCC3)c3cnn(C4CCN(Cc5cccnc5)CC4)c3n2)cc1
active: [15] -0.33 | [16] -0.297 | [17] -0.973 | [18] -0.691 | [19] -1.84 | [20] -1.76
inactive: [9] -0.0181 | [10] 0.0282 | [11] -0.00456 | [12] -0.0439 | [13] -0.169 | [14] -0.0706

COC(=O)Nc1ccc(-c2nc(N3CCOCC3)c3cnn(C4CCN(C(=O)OC)CC4)c3n2)cc1
inactive: [9] -0.0923 | [10] 0.0164 | [11] -0.0767 | [12] -0.0949 | [13] -0.134 | [14] -0.0918
active: [15] -0.281 | [16] -0.237 | [17] -0.419 | [18] -0.244 | [19] -0.744 | [20] -0.369

COc1cc(CN2CCN(Cc3cccnc3)CC2)cc(OC)c1OC
inactive: [1] 0.0843 | [2] 0.0394 | [3] 0.126 | [4] 0.144
